# Results published in PubChem BioAssay (Tox21).
# Records with an inconclusive call do not appear. Where a call stands in place of a potency, no number is given. Where a structure was tested more than once in an assay, its records may differ in their call. Calls of active or inactive are those of the source. Unless noted, calls come from the whole dose curve; as a rule, active = well fitted cell-killing curve with a large enough effect in the repeat runs; inconclusive = weak or mixed curves, or effect the other way; inactive = no such curve, though single readings can be large or run the other way. Residues, ends and D or L forms follow the SMILES beside them.
# Test: qHTS assay to identify small molecule agonists of the endoplasmic reticulum stress response signaling pathway (AID 1159516; active = well fitted activation curve with a large enough effect in the signal ratio in the repeat runs, not every such curve was filed as active; the % refers to the signal ratio)
# Conditions: ESRE-bla HeLa, ER stress beta-lactamase reporter, 5 h; series mostly up to 61 µM
# Summary of the method: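 CellSensor ESRE-bla HeLa cells, 1,500 per well, plated overnight, then exposed to compounds for 5 hr at 37 C. Beta-lactamase reporter read with LiveBLAzer B/G FRET substrate after 2 hr at room temperature, 405 nm excitation, 460 and 530 nm emission.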
row,Compound,outcome
1,O=C(O)CCC(=O)O,inactive
2,CCCC(O)C(CC)CO (stereo not drawn),inactive
3,CC(O)CO (stereo not drawn),inactive
4,CC(O)CN(CCN(CC(C)O)CC(C)O)CC(C)O (stereo not drawn),inactive
5,O=C(O)c1cccnc1,inactive
6,O=C(O)C(=O)O,inactive
7,CC(=O)Nc1nnc(S(N)(=O)=O)s1,inactive
8,OC(Cn1cncn1)(Cn1cncn1)c1ccc(F)cc1F,inactive
9,O=C(O)c1cccc([N+](=O)[O-])c1,inactive
10,CC(O)C(=O)O (stereo not drawn),inactive
11,Nc1ccn([C@H]2CC[C@@H](CO)O2)c(=O)n1,inactive
12,CC1(C)[C@@H]2CC[C@@]1(C)C(=O)C2,inactive
13,Cc1ccccc1C(OCCN(C)C)c1ccccc1 (stereo not drawn),inactive
14,Nc1ccc(S(=O)(=O)Nc2nccs2)cc1,inactive
15,COC(=O)[C@H](Cc1ccccc1)NC(=O)[C@@H](N)CC(=O)O (H-Asp-Phe-OMe),inactive
16,O=C1NC(=O)c2ccccc21,inactive
17,CCCCCCCCCCCCCCCC(=O)O,inactive
18,Cc1ccc(C)c(OCCCC(C)(C)C(=O)O)c1,inactive

row,Compound,outcome
1,CC(=O)OCC(COC(C)=O)OC(C)=O,inactive
2,C1N2CN3CN1CN(C2)C3,inactive
3,O=c1cc[nH]c(=S)[nH]1,inactive
4,CCCNC(=O)NS(=O)(=O)c1ccc(Cl)cc1,inactive
5,Nc1ccc(O)c(C(=O)O)c1,inactive
6,NC(N)=NC(=O)c1nc(Cl)c(N)nc1N,inactive
7,CC(C)[C@@H]1CC[C@@H](C)C[C@H]1O,inactive
8,Cc1ccc(S(=O)(=O)NC(=O)NN2CCCCCC2)cc1,inactive
9,O=C(c1ccccc1)c1ccccc1,inactive
10,O=C1CN(/N=C/c2ccc([N+](=O)[O-])o2)C(=O)N1,inactive
11,c1ccc2[nH]ccc2c1,inactive
12,CCCCC(CC)COC(=O)/C=C/c1ccc(OC)cc1 (stereo not drawn),inactive
13,COc1ccc2[nH]cc(CCNC(C)=O)c2c1,inactive
14,O=C(O)CCCCCCCC(=O)O,inactive
15,NC(=O)NC1NC(=O)NC1=O (stereo not drawn),inactive
16,CCCC(CCC)C(=O)O,inactive
17,O=NO,inactive
18,Cc1noc(NS(=O)(=O)c2ccc(N)cc2)c1C,inactive

# Test: qHTS assay to identify small molecule agonists of the endoplasmic reticulum stress response signaling pathway - cell viability counter screen (AID 1159517; calls by dose curve;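 note: HeLa cells carrying an ER stress response element beta-lactamase reporter; nearly all actives have a fitted effect of over 50% in size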)
# Conditions: ESRE-bla HeLa viability, CellTiter-Glo luminescence, 5 h; series mostly up to 61 µM
# Summary of the method: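 Counter-screen wells were identical to the reporter wells. Cells were plated at 1,500 per well and dosed for 5 hr, then read for luminescence 30 min after CellTiter-Glo addition.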
row,Compound,outcome
1,O=C(O)CCC(=O)O,inactive
2,CCCC(O)C(CC)CO (stereo not drawn),inactive
3,CC(O)CO (stereo not drawn),inactive
4,CC(O)CN(CCN(CC(C)O)CC(C)O)CC(C)O (stereo not drawn),inactive
5,O=C(O)c1cccnc1,inactive
6,O=C(O)C(=O)O,inactive
7,CC(=O)Nc1nnc(S(N)(=O)=O)s1,inactive
8,OC(Cn1cncn1)(Cn1cncn1)c1ccc(F)cc1F,inactive
9,O=C(O)c1cccc([N+](=O)[O-])c1,inactive
10,CC(O)C(=O)O (stereo not drawn),inactive
11,Nc1ccn([C@H]2CC[C@@H](CO)O2)c(=O)n1,inactive
12,CC1(C)[C@@H]2CC[C@@]1(C)C(=O)C2,inactive
13,Cc1ccccc1C(OCCN(C)C)c1ccccc1 (stereo not drawn),inactive
14,Nc1ccc(S(=O)(=O)Nc2nccs2)cc1,inactive
15,COC(=O)[C@H](Cc1ccccc1)NC(=O)[C@@H](N)CC(=O)O (H-Asp-Phe-OMe),inactive
16,O=C1NC(=O)c2ccccc21,inactive
17,CCCCCCCCCCCCCCCC(=O)O,inactive
18,Cc1ccc(C)c(OCCCC(C)(C)C(=O)O)c1,inactive

row,Compound,outcome
1,CC(=O)OCC(COC(C)=O)OC(C)=O,inactive
2,C1N2CN3CN1CN(C2)C3,inactive
3,O=c1cc[nH]c(=S)[nH]1,inactive
4,CCCNC(=O)NS(=O)(=O)c1ccc(Cl)cc1,inactive
5,Nc1ccc(O)c(C(=O)O)c1,inactive
6,NC(N)=NC(=O)c1nc(Cl)c(N)nc1N,inactive
7,CC(C)[C@@H]1CC[C@@H](C)C[C@H]1O,inactive
8,Cc1ccc(S(=O)(=O)NC(=O)NN2CCCCCC2)cc1,inactive
9,O=C(c1ccccc1)c1ccccc1,inactive
10,O=C1CN(/N=C/c2ccc([N+](=O)[O-])o2)C(=O)N1,inactive
11,c1ccc2[nH]ccc2c1,inactive
12,CCCCC(CC)COC(=O)/C=C/c1ccc(OC)cc1 (stereo not drawn),inactive
13,COc1ccc2[nH]cc(CCNC(C)=O)c2c1,inactive
14,O=C(O)CCCCCCCC(=O)O,inactive
15,NC(=O)NC1NC(=O)NC1=O (stereo not drawn),inactive
16,CCCC(CCC)C(=O)O,inactive
17,O=NO,inactive
18,Cc1noc(NS(=O)(=O)c2ccc(N)cc2)c1C,inactive

# Test: qHTS assay to identify small molecule antagonists of the retinoid-related orphan receptor gamma (ROR-gamma) signaling pathway - cell viability counter screen (AID 1159520); note: nearly all actives have a fitted effect of over 50% in size; note: potency is the fitted concentration of half-maximal effect
# Conditions: Tet-on RORgamma CHO cells viability, ATP luminescence, 16 h; series mostly up to 92.4 µM
# Summary of the method: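 Tet-on ROR gamma CHO cells were given compounds for 2 hr, then doxycycline hyclate at 1 uM final, and incubated 16 hr at 37 C. Viability was measured as ATP content by CellTiter-Glo luminescence.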
row,Compound,Potency
1,O=C(O)CCC(=O)O,inactive
2,CCCC(O)C(CC)CO (stereo not drawn),inactive
3,CC(O)CO (stereo not drawn),inactive
4,CC(O)CN(CCN(CC(C)O)CC(C)O)CC(C)O (stereo not drawn),inactive
5,O=C(O)c1cccnc1,inactive
6,O=C(O)C(=O)O,inactive
7,CC(=O)Nc1nnc(S(N)(=O)=O)s1,inactive
8,OC(Cn1cncn1)(Cn1cncn1)c1ccc(F)cc1F,inactive
9,O=C(O)c1cccc([N+](=O)[O-])c1,inactive
10,CC(O)C(=O)O (stereo not drawn),inactive
11,Nc1ccn([C@H]2CC[C@@H](CO)O2)c(=O)n1,inactive
12,CC1(C)[C@@H]2CC[C@@]1(C)C(=O)C2,inactive
13,Cc1ccccc1C(OCCN(C)C)c1ccccc1 (stereo not drawn),inactive
14,Nc1ccc(S(=O)(=O)Nc2nccs2)cc1,inactive
15,COC(=O)[C@H](Cc1ccccc1)NC(=O)[C@@H](N)CC(=O)O (H-Asp-Phe-OMe),inactive
16,O=C1NC(=O)c2ccccc21,inactive
17,CCCCCCCCCCCCCCCC(=O)O,inactive
18,Cc1ccc(C)c(OCCCC(C)(C)C(=O)O)c1,inactive

row,Compound,Potency
1,CC(=O)OCC(COC(C)=O)OC(C)=O,inactive
2,C1N2CN3CN1CN(C2)C3,inactive
3,O=c1cc[nH]c(=S)[nH]1,inactive
4,CCCNC(=O)NS(=O)(=O)c1ccc(Cl)cc1,inactive
5,Nc1ccc(O)c(C(=O)O)c1,inactive
6,NC(N)=NC(=O)c1nc(Cl)c(N)nc1N,inactive
7,CC(C)[C@@H]1CC[C@@H](C)C[C@H]1O,inactive
8,Cc1ccc(S(=O)(=O)NC(=O)NN2CCCCCC2)cc1,inactive
9,O=C(c1ccccc1)c1ccccc1,inactive
10,O=C1CN(/N=C/c2ccc([N+](=O)[O-])o2)C(=O)N1,inactive
11,c1ccc2[nH]ccc2c1,2.69 µM (active) and inactive
12,CCCCC(CC)COC(=O)/C=C/c1ccc(OC)cc1 (stereo not drawn),inactive
13,COc1ccc2[nH]cc(CCNC(C)=O)c2c1,inactive
14,O=C(O)CCCCCCCC(=O)O,inactive
15,NC(=O)NC1NC(=O)NC1=O (stereo not drawn),inactive
16,CCCC(CCC)C(=O)O,inactive
17,O=NO,inactive
18,Cc1noc(NS(=O)(=O)c2ccc(N)cc2)c1C,inactive
